Several values for one entry are separate records, joined by “and”; a condition that tells them apart may be missing. Equal values may be shown once. About 79,000 compounds went through this panel and 15% of them were active in at least one assay; those are over-represented in the sample as a whole. Unmarked numbers belong to inactive results. Activity calls are given as the source filed them. Cut-off read from the data, not from the text of the source: active = growth inhibition above about 70%; inactive = the rest.
Assay: NCI Yeast Anticancer Drug Screen. Data for the cln2 rad14 strain (AID 165);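 note: 0% = growth equal to vehicle treated cultures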
Details: S. cerevisiae cln2 rad14 strain, stronger effect = higher value
Description: Growth inhibition of yeast strains with defined genetic alterations is measured as a screen for potential anti-cancer activity. Selected strains with alterations in DNA damage repair or cell cycle control were exposed to compounds and growth inhibition was measured relative to vehicle treated controls. The strain used in this assay is cln2 rad14

[1] = at 5.0 µM (retest, dose inferred, filed as 0.5)
[2] = at 50.0 µM (retest, dose inferred, filed as 5.0)

CC(C)(C)c1ccc(CCO)cc1
growth inhibition [1]: -2%
growth inhibition [2]: -4%
growth inhibition (at 50.0 µM): -8.05%

CC1=C(C2=C(C)C(=O)C(=O)c3cc(C)ccc32)c2ccc(C)cc2C(=O)C1=O
growth inhibition [1]: 71% (active)
growth inhibition [2]: 98% (active)
growth inhibition (at 50.0 µM): 89.8% (active)

C1=C(c2ccccc2)c2ccccc2C1
growth inhibition [1]: 23%
growth inhibition [2]: 19%
growth inhibition (at 50.0 µM): 50%

Cc1cc(C(=O)c2ccc(Cl)cc2)ccc1O
growth inhibition [1]: -6%
growth inhibition [2]: -9%
growth inhibition (at 50.0 µM): 46%

OC(CSc1ccccc1)CN1CCN(c2ccc(Cl)cc2)CC1 (configuration not stated)
growth inhibition [1]: 9%
growth inhibition [2]: 62%
growth inhibition (at 50.0 µM): 15.6%

Cc1ccccc1NC(=O)Cc1csc2[n+]1C(=O)/C(=C/c1ccc([N+](=O)[O-])cc1)S2
growth inhibition [1]: -2%
growth inhibition [2]: 7%
growth inhibition (at 50.0 µM): -27.7%

C=C(C)C1CC2(C)C(C)CC(O)CC2C(OC(=O)C=C(C)C)C1O (configuration not stated)
growth inhibition [1]: 17%
growth inhibition [2]: 25%
growth inhibition (at 50.0 µM): 47%

CN(C)c1cc(N)c(Cc2c(N)cc(N(C)C)cc2Cl)c(Cl)c1
growth inhibition [1]: 8%
growth inhibition [2]: 96% (active)

C[C@@H]1CCC([C@@H](C)[C@H]2CC[C@H]3[C@@H]4CC[C@H]5C[C@@H](O)CC[C@]5(C)[C@H]4CC[C@]23C)=NC1
growth inhibition [1]: 60%
growth inhibition [2]: 98% (active)
growth inhibition (at 50.0 µM): 88.7% (active)

O=C1C(=O)c2cc([N+](=O)[O-])ccc2-c2ccccc21
growth inhibition [1]: 19%
growth inhibition [2]: 96% (active)
growth inhibition (at 50.0 µM): 96.3% (active)

NCCCN(CCCN)CCCNCc1c2ccccc2c(CNCCCN(CCCN)CCCN)c2ccccc12
growth inhibition [1]: 36%
growth inhibition [2]: 98% (active)
growth inhibition (at 50.0 µM): 92.7% (active)

COc1cc(-c2ccc(-[n+]3nc(-c4ccc([N+](=O)[O-])cc4)nn3-c3ccc([N+](=O)[O-])cc3)c(OC)c2)ccc1-[n+]1nc(-c2ccc([N+](=O)[O-])cc2)nn1-c1ccc([N+](=O)[O-])cc1
growth inhibition [1]: 96% (active)
growth inhibition [2]: 97% (active)
growth inhibition (at 50.0 µM): 88.5% (active)

Cc1nnc(N/N=C/c2ccc([N+](=O)[O-])o2)[nH]c1=O
growth inhibition [1]: 6%
growth inhibition [2]: 42%
growth inhibition (at 50.0 µM): 85.2% (active)

OC1CCCC(O)C1O (configuration not stated)
growth inhibition (at 50.0 µM): -7.2% and -2%

O=C(O)Cc1ccc(C2CCC(O)CC2)cc1 (configuration not stated)
growth inhibition (at 50.0 µM): -17.8% and -4.3%

CCc1ccc(NCc2cc(OC)c(OC)c(OC)c2)cc1
growth inhibition (at 50.0 µM): -4.45% and -2.55%

CC1CCOS(=O)O1 (configuration not stated)
growth inhibition (at 50.0 µM): 12.1% and 11.6%

From PubChem BioAssay (NCI)
